# Results filed as inconclusive are left out. Where a call stands in place of a potency, no number is given. Calls of active or inactive are those of the source. Calls come from the whole dose curve; as a rule, active = well fitted curve in the direction sought with a large enough effect; inconclusive = small, poorly fitted or top-dose-only effect, or another doubt; inactive = no such curve, though single readings can be large; an effect the other way counts as inactive or inconclusive.
# Tests used:
# [1] = biological target: Luciferin 4-monooxygenase (Photinus pyralis) (UniProt P08659); assay: Primary firefly luciferase (FLuc) qHTS assay for identification of artifact compounds. (AID 1845220); note: series mostly up to about 54 µM; nearly all actives have a fitted effect of over 60% in size
# Procedure, shortened: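 In this counter-screen for luciferase artifacts, test compounds met substrate (10 uM each luciferin and ATP) before 10 nM enzyme started the reaction. Light output was measured 5 min later.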
# [2] = tested on: Nanoluciferase (engineered Oplophorus gracilirostris luciferase); assay: Primary Nanoluciferase (NLuc) qHTS assay for identification of artifact compounds. (AID 1845222);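 note: NLuc secreted into diluted conditioned medium of S16 cells; series mostly up to about 54 µM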
# Procedure, shortened: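 Using secreted nanoluciferase in S16 culture medium (0.22 um filtered, 1:55 dilution), compounds were preincubated 15 min at RT. Signal was generated with Nano-Glo reagent (1:100) over 5 min.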
# [3] = Primary redox qHTS assay for identification of artifact compounds. (AID 1845223)
# Procedure, shortened: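 Redox-cycling detection via DTT (250 uM final) oxidation coupled to Amplex Red (25 uM)/HRP (250 mU/mL) in HBSS. 15 min preincubation plus 30 min after DTT, room temperature. Ex/Em 525/598 nm; 4-parameter Hill fit against DMSO and 10 uM DA3003.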
# [4] = Quantitative High-Throughput drug screen in 47 multiple myeloma cell lines against the NCATS MIPE library collection: FR4_PLB cell viability assay (AID 1918924; note: nearly all actives have a fitted effect of over 35% in size; note: potency is the fitted concentration of half-maximal effect)
# Procedure, shortened: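 Relative luminescence from CellTiter-Glo served as the viability signal, referenced to DMSO-treated (100%) and cell-free medium (0%) controls. Treatment lasted 48 hours at 37C with 500 cells per well.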
# [5] = Quantitative High-Throughput drug screen in 47 multiple myeloma cell lines against the NCATS MIPE library collection: Delta47_JCRB cell viability assay (AID 1918925; note: nearly all actives have a fitted effect of over 45% in size; note: potency is the fitted concentration of half-maximal effect)
# Procedure, shortened: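 CellTiter-Glo ATP luminescence gave viability after 48 h compound treatment at 37C of 500 multiple myeloma cells per well. Normalisation used DMSO-only wells as 100% and media-only wells as 0% viability; primary qHTS of approved and investigational drugs.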
# [6] = biological target: Phospholipid hydroperoxide glutathione peroxidase GPX4 (Homo sapiens) (UniProt P36969); assay: Primary qHTS Assay for Inhibitors of Recombinant Selenoprotein Glutathione Peroxidase 4 (GPX4) (AID 1845192); note: series mostly up to about 50 µM; nearly all actives have a fitted effect of over 65% in size
# Chain of Phospholipid hydroperoxide glutathione peroxidase GPX4 (Homo sapiens) (P36969 whole entry, looked up): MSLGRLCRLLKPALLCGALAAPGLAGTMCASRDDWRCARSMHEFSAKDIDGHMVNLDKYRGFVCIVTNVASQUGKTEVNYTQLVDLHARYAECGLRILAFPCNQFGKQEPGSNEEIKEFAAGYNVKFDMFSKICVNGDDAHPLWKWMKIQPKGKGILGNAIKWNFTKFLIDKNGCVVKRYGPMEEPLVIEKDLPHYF
# Procedure, shortened: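 qHTS, GR-coupled: GPX4 200 nM + cpd 30 min RT → GSH 1 mM, NADPH 0.5 mM, GR 100 nM → CHP 0.5 mM start; fluor 340/450 at t0 and t15 min; no-enzyme wells as control.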
smiles,measurement,setting,value
C[C@@]1(C(=O)Nc2ccc(F)nc2)CCCN1c1nc(Nc2cc(C3CC3)[nH]n2)c2cccn2n1,Potency,[1],inactive
same,Potency,[2],inactive
same,outcome,[3],inactive
same,Potency,[4],166 nM (active)
same,Potency,[5],16.6 nM (active)
CCC(=C(CC)c1ccc(O)cc1)c1ccc(O)cc1,Potency,[4],8330 nM (active)
CO[C@H]1/C=C\O[C@@]2(C)Oc3c(C)c(O)c4c(O)c(c(C=NN5CCN(C6CCCC6)CC5)c(O)c4c3C2=O)NC(=O)C(C)=CC=C[C@H](C)[C@H](O)[C@@H](C)[C@@H](O)[C@@H](C)[C@H](OC(C)=O)[C@H]1C,Potency,[4],372 nM (active)
CO[C@H]1C=CO[C@@]2(C)Oc3c(C)c(O)c4c(O)c(c(C=NN5CCN(C)CC5)c(O)c4c3C2=O)NC(=O)C(C)=CC=C[C@H](C)[C@H](O)[C@@H](C)[C@@H](O)[C@@H](C)[C@H](OC(C)=O)[C@H]1C,Potency,[4],inactive
CCNC(=O)Nc1ccc(Oc2ncnc(N)c2C=NOC)cc1Cl,Potency,[4],3720 nM (active)
OCCn1cc(-c2ccc3c(c2)CCC3=NO)c(-c2ccncc2)n1,Potency,[4],inactive
CCC=CC[C@H]1C(=O)CC[C@@H]1CC(=O)OC,Potency,[4],inactive
COc1ccc(CCN(C)CCCOc2ccc(S(=O)(=O)c3[nH]c4ccccc4c3C(C)C)cc2)cc1OC,Potency,[6],inactive
same,Potency,[5],20900 nM (active)
CC(NCCc1ccc(O)cc1)C(O)c1ccc(O)cc1 (stereo not given),Potency,[6],inactive
same,Potency,[4],inactive
same,Potency,[5],inactive
NCc1c[nH]c(=S)n1[C@H]1CCc2c(F)cc(F)cc2C1,Potency,[4],14800 nM (active)
CN(C)c1ccc(-c2nc3ncc(Cl)c(N4CCN(CC(=O)Nc5nccs5)CC4)c3[nH]2)cc1,Potency,[2],inactive
same,outcome,[3],inactive
same,Potency,[4],2090 nM (active)
